# Screens deposited in PubChem BioAssay by Sanford-Burnham Center for Chemical Genomics.
# CRFBP-R2 block: CRF-BP/CRF-R2 complex antagonism. 350,000 tested, 0.59% active. AID 588475. HEK293 CRF-R2/CRF-BP, CRF-induced calcium fluorescence. inhibition, % at 11.8 µM;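 active = inhibition of the ligand-induced calcium signal above about 50% at the single tested concentration, limit read from the data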
# eIF4H inh: inhibitors of RNA binding by human eIF4H. AID 2012. eIF4H fluorescence polarization binding assay. inhibition, % at 35 µM. Q15056. 290,000 tested, 0.94% active;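 note: calls also rest on retests at 20 µM and on dose response follow-up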
# PHOSPHO1 inh: blocks human PHOSPHO1 phosphatase activity; Q8TCT1; 290,000 tested, 1.1% active; AID 1565; inhibition, % at 13.3 µM; recombinant PHOSPHO1, absorbance phosphatase assay; in the data active = inhibition above about 60%
# MLLE-PAM2 inh: blocks PAM2 peptide binding to the PABP1 MLLE domain | inhibition, % at 20 µM | AID 588489 | GST-MLLE / FITC-PAM2 fluorescence polarization | P11940 | 360,000 tested, 0.36% active; in the data active = inhibition above about 35%, passing the limit was not always enough;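 note: plate controls were DMSO wells with GST-MLLE for no effect and wells lacking GST-MLLE protein for full effect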
# Target sequence (P11940 whole entry, looked up, the tested form may be a part): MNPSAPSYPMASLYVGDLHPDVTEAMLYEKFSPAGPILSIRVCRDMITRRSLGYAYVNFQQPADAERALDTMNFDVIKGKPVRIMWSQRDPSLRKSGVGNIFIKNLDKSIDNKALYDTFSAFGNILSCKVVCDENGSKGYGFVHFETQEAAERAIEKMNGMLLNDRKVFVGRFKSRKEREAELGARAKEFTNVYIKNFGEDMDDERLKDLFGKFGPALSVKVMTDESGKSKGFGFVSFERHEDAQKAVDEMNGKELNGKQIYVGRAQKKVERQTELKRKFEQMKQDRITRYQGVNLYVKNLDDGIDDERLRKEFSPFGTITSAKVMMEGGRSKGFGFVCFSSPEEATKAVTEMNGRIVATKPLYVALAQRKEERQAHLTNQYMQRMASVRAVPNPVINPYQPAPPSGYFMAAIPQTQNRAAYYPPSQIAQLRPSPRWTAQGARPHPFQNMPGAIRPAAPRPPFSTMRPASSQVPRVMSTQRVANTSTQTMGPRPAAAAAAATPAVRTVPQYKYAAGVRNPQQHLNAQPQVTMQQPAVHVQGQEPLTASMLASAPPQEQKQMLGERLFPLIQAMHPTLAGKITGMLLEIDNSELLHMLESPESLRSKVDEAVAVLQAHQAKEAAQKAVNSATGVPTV
# PABP FP inh: blocks human PABP binding to poly(A) RNA | P11940 | fluorescence polarization | inhibition, % at 35 µM | 290,000 tested, 1% active | AID 2014;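 note: calls also rest on retests at 20 µM and on dose response follow-up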
# * marks the source's active call; other numbers are inactive results; i = inactive; ? = inconclusive; · = no result shown; + = active, no number. Most compounds without a hit are left out; they make up all but 2.6% or so of the library. Unless noted, the rule behind the calls is not given here.
SMILES,CRFBP-R2 block,eIF4H inh,PHOSPHO1 inh,MLLE-PAM2 inh,PABP FP inh
Cc1ccccc1NC(=S)N=Nc1c(O)n(C)c2ccc(S(=O)(=O)N3CCOCC3)cc12,2,5,7,30,-2
c1ccc(COc2ccc(-c3cc4nc(NCCCn5ccnc5)ccn4n3)cc2)cc1,·,·,·,-21,·
CC(=O)Nc1ccc(Cl)cc1C1COC(=O)C1=N (centres undefined),3,1,-11,1,7
C(=Nc1cccc2c(N=Cc3ccco3)cccc12)c1ccco1,3,?,18,67*,-5
CCOC(=O)c1c(C)[n+]([O-])c2ccc3c(non3O)c12,-3,8,16,-12,-10
FC(F)(F)c1ccccc1Cc1c(-c2cccc(Cl)c2)nc2ccc(Cl)cn12,·,·,·,-5,·
CCOc1ccc(C(=O)NC(=S)N(Cc2ccccc2)Cc2ccccc2)cc1,-1,-3,9,25,2
COc1ccccc1Nc1nc(-c2sc(NC(=O)c3ccco3)nc2C)cs1,8,-7,86*,-39,-8
Cc1ccc(S(=O)(=O)CCSc2nc(C)cc(C(F)(F)F)c2C#N)cc1,-8,83*,-1,-19,1.4*
COc1ccc(-c2nc3ccc(Cl)cn3c2Cc2cccc(F)c2)cc1OC,·,·,·,-6,·
CC(=O)Nc1ccc(OCCC[n+]2ccccc2)cc1,7,-9,60*,10,8
C=CCN=c1scc(-c2ccco2)n1/N=C/c1ccc(O)c(O)c1O,1,92*,4,11,42*
Cc1nc(N2CCN(c3ccccc3O)CC2)c2c(-c3ccccc3)csc2n1,1,100*,15,-10,71*
C=CCn1c(SCC(=O)O)nnc1-c1cccc(Cl)c1,2,-4,-10,-73,7
O=C(CSc1nnc(-c2cccnc2)n1Cc1ccco1)c1ccc(Br)cc1,13,-11,26,-5,7
N#CC1=C(N)C2=C(N3CCCCC3)CCCC2C1(C#N)C#N (centres undefined),8,110*,-3,39*,112*
O=C(CCCc1ccccc1)Nc1ccccn1,6,1,39,3,52*
CS(=O)(=O)N1N=C(c2cccs2)CC1c1ccccc1O (centres undefined),-7,59*,60*,-10,34*
O=C1N/C(=C/c2ccc(N3CCOCC3)o2)C(=O)N1c1cccc(Cl)c1,70*,17,51,-102,-2
Cc1noc(C)c1-c1ccc(C(=O)N2CCN(C)CC2)c2occc12,·,·,·,15,·
C/C(=N\Nc1ccc(C(=O)O)cc1)c1nc2ccccc2n1C,·,+,-1,·,116*
Cc1ccc2c(CC(=O)OCc3cc(=O)n4c(n3)sc3ccccc34)coc2c1,4,70*,29,-7,25
CCOC(=O)C1=CCN(S(=O)(=O)c2ccccc2Cl)C1c1cccc(F)c1 (centres undefined),·,·,·,-6,·
COc1ccc(N2CCN(C(=O)CSc3nnc(-c4ccc5[nH]c(C)c(C)c5c4)o3)CC2)cc1,6,-6,64*,-132,-13
CC1(C(=O)CSc2ncn[nH]2)CCC(=O)O1 (centres undefined),·,1,93*,·,14
SMILES,CRFBP-R2 block,eIF4H inh,PHOSPHO1 inh,MLLE-PAM2 inh,PABP FP inh
COc1ccccc1N(C(=O)c1snc(C(N)=O)c1N)C(C(=O)NC1CCCC1)c1ccc(N(C)C)cc1 (centres undefined),4,-15,27,2,-3
COc1ccc(NC(=S)N/N=C2\CC(C)(C)Oc3ccc(OC)cc32)cc1,-14,-7,6,37*,-2
CCOc1cc(CNCc2ccccn2)cc(Cl)c1OC,3,-4,41,-10,-12
Nc1ccc2nn(-c3cccc4ccccc34)nc2c1,3,91*,12,-22,16
CCOC(=O)CN1C(=O)S/C(=C\c2ccc(-c3ccc(C(=O)O)c(Cl)c3)o2)C1=O,7,52*,29,-9,26*
COc1ccc(Cc2c(-c3cccc(Cl)c3)nc3ccc(Cl)cn23)c(C)c1,·,·,·,-38,·
O=C(COc1ccc([N+](=O)[O-])cc1)NNC(=O)Nc1ccc([N+](=O)[O-])cc1,1,-2,29,5,3
Cc1ccc(CNC(=O)c2cc3c(=O)n4ccccc4nc3n(Cc3ccco3)c2=N)cc1,41,56*,-17,-7,41*
COc1ccc(NC(=O)c2nc3nccc(C)n3n2)cc1S(=O)(=O)N1CCOCC1,108*,·,·,-22,·
C=CCCC(=O)Nc1nc(C)c(-c2csc(Nc3ccc(Cl)cc3Cl)n2)s1,-20,-9,43,-12,-8
CC1(C(=O)Nc2cccc3c2CCCC3)CCN1C(=O)CCC1CCCC1 (centres undefined),·,·,·,9,·
CCC1(c2ccccc2)CN(C)C1=O (centres undefined),16,·,·,18,·
NS(=O)(=O)c1ccc(NC(=O)c2ccc(-c3ccccc3)cc2)cc1,-19,60,0,5,3
CCCS(=O)(=O)N1CCN(Cc2ccc3c(c2)c2ccccc2n3CC)CC1,-7,-8,-9,1,4
CCc1nc2c(OCc3cccc(Cl)c3)cccn2c1N(C)C(=O)C1CC1,·,·,·,-5,·
CC1CCCCN1C(=S)NCCc1ccccc1 (centres undefined),-4,0,88*,-108,5
CCCCC1=CC2=C(c3ccco3)C(=O)C(C)(OC(=O)c3ccc(OC)cc3)C(=O)C2=CN1Cc1ccccc1 (centres undefined),-58,68,22,4,40*
Oc1cccc(/C=N/Nc2cc(N3CCCC3)nc(N3CCCC3)n2)c1,2,29*,6,14,68
c1ccc2c(c1)NCC1CCCN21 (centres undefined),-5,104*,9,8,76
COC(=O)/C(C(C)=O)=C(/C=C/C=C/N(C)C)N(C)C,4,80*,5,19,72*
NS(=O)(=O)c1cccc(NC(=O)c2ccccc2NS(=O)(=O)c2ccc(F)cc2)c1,-13,0,-2,-6,-13
Oc1ccc(NCc2ccccc2OCc2ccccc2F)cc1,17,36,-31,16,12
CCOc1cc(C2Nc3cccc4cccc(c34)N2)ccc1O,11,47,10,6,30
Cc1ccc(CCNC(=O)C2CCCN(S(=O)(=O)N3CC(C)CC(C)C3)C2)cc1 (centres undefined),85*,-9,0,-6,-1
CC(C)=CC(=O)N1CCC(Oc2cccc(C(=O)NCc3ccccn3)c2)CC1,2,·,·,-2,·
COc1ccc(NS(=O)(=O)c2cc(NC(=O)CCSc3ccccc3)ccc2OC)cc1,-44,5.3*,-4,6,75*
CCc1ccc(-c2nc(CN3CCC(C(=O)NCc4ccccc4OC)CC3)c(C)o2)cc1,-30,-4,77*,-1,-11
